Among all 5,500 compounds or so, about 2,000 (36%) were called active. About 18% were inconclusive and are not listed. Rule as the data show it: active = normalized growth mostly below about 0.91 (no sharp cut-off); inconclusive = no clear call, values can overlap the other calls; inactive = mostly above about 0.92. The list shows a part of the results.
Test: chemical genetic growth profiling, strain panel (AID 1159580);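 also: tested at 20 µM; growth read once vehicle control cultures reached saturation at 30 °C; 1 = growth at the plate median or of vehicle wells; lower values mean less growth of the strain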
Details: S. cerevisiae deletion strains, growth OD
[1] = locus YAR019C, strain CDC15, active compounds read low
[2] = locus YBL105C, strain PKC1, active compounds read low
[3] = locus YBR135W, strain CKS1, active compounds read low
[4] = locus YBR136W, strain MEC1, active compounds read low
[5] = locus YBR160W, strain CDC28, active compounds read low
[6] = locus YDL017W, strain CDC7, active compounds read low
[7] = locus YDL028C, strain MPS1, active compounds read low
[8] = locus YDL101C, strain DUN1, active compounds read low
[9] = locus YDL108W, strain KIN28, active compounds read low
[10] = locus YDL132W, strain cdc53, active compounds read low
[11] = locus YDL214C, strain PRR2, active compounds read low
[12] = locus YDR052C, strain DBF4, active compounds read low
[13] = locus YDR054C, strain cdc34, active compounds read low
[14] = locus YDR226W, strain ADK1, active compounds read low
[15] = locus YDR477W, strain SNF1, active compounds read low
[16] = locus YER123W, strain YCK3, active compounds read low
[17] = locus YER133W, strain GLC7, active compounds read low
[18] = locus YFL009W, strain cdc4, active compounds read low
[19] = locus YFL029C, strain CAK1, active compounds read low
[20] = locus YFR003C, strain YPI1, active compounds read low
[21] = locus YFR019W, strain FAB1, active compounds read low
[22] = locus YFR028C, strain CDC14, active compounds read low
[23] = locus YGR040W, strain KSS1, active compounds read low
[24] = locus YGR052W, strain FMP48, active compounds read low
[25] = locus YGR092W, strain DBF2, active compounds read low
[26] = locus YHR030C, strain SLT2, active compounds read low
[27] = locus YHR079C, strain IRE1, active compounds read low
[28] = locus YHR082C, strain KSP1, active compounds read low
[29] = locus YHR205W, strain SCH9, active compounds read low
[30] = locus YIL147C, strain SLN1, active compounds read low
[31] = locus YJL095W, strain BCK1, active compounds read low
[32] = locus YJL128C, strain PBS2, active compounds read low
[33] = locus YJL157C, strain FAR1, active compounds read low
[34] = locus YJR016C, strain ILV3, active compounds read low
[35] = locus YJR066W, strain TOR1 (second series), active compounds read low
[36] = locus YJR066W, strain TOR1, active compounds read low
[37] = locus YKL048C, strain ELM1, active compounds read low
[38] = locus YKL067W, strain YNK1, active compounds read low
[39] = locus YKL101W, strain HSL1, active compounds read low
[40] = locus YKL193C, strain SDS22, active compounds read low
[41] = locus YKL203C, strain TOR2, active compounds read low
[42] = locus YLR113W, strain HOG1, active compounds read low
[43] = locus YLR133W, strain CKI1, active compounds read low
[44] = locus YLR403W, strain SFP1, active compounds read low
[45] = locus YML070W, strain DAK1, active compounds read low
[46] = locus YMR001C, strain CDC5, active compounds read low
[47] = locus YMR205C, strain PFK2 (second series), active compounds read low
[48] = locus YMR277W, strain FCP1, active compounds read low
[49] = locus YNL006W, strain LST8, active compounds read low
[50] = locus YNL020C, strain ARK1, active compounds read low
[51] = locus YNL161W, strain CBK1, active compounds read low
[52] = locus YNL183C, strain NPR1, active compounds read low
[53] = locus YNL207W, strain RIO2, active compounds read low
[54] = locus YNL222W, strain SSU72, active compounds read low
[55] = locus YNL307C, strain MCK1 (second series), active compounds read low
[56] = locus YOL078W, strain AVO1, active compounds read low
[57] = locus YOL136C, strain PFK27, active compounds read low
[58] = locus YOR061W, strain CKA2, active compounds read low
[59] = locus YOR119C, strain RIO1, active compounds read low
[60] = locus YOR231W, strain MKK1, active compounds read low
[61] = locus YOR329C, strain SCD5, active compounds read low
[62] = locus YPL031C, strain PHO85, active compounds read low
[63] = locus YPL153C, strain RAD53, active compounds read low
[64] = locus YPL204W, strain HRR25, active compounds read low
[65] = locus YPL209C, strain IPL1, active compounds read low
[66] = locus YPL256C, strain CLN2, active compounds read low
[67] = locus YPR025C, strain CCL1, active compounds read low
[68] = locus YPR106W, strain ISR1, active compounds read low
[69] = locus YPR111W, strain DBF20, active compounds read low
[70] = strain NNK1, active compounds read low
[71] = strain TSCII, active compounds read low

Measured: normalized growth

O=[N+]([O-])c1ccc(Sc2ccccc2)c([N+](=O)[O-])c1
active: [1] 0.862 | [2] 0.894 | [3] 0.874 | [4] 0.884 | [5] 0.896 | [6] 0.89 | [7] 0.888 | [8] 0.876 | [9] 0.88 | [10] 0.867 | [11] 0.695 | [13] 0.83 | [14] 0.858 | [18] 0.847 | [19] 0.866 | [20] 0.886 | [25] 0.271 | [26] 0.492 | [29] 0.522 | [30] 0.885 | [32] 0.757 | [34] 0.877 | [37] 0.71 | [38] 0.691 | [39] 0.662 | [40] 0.876 | [42] 0.396 | [43] 0.717 | [46] 0.868 | [47] 0.678 | [48] 0.868 | [49] 0.87 | [51] 0.864 | [53] 0.859 | [54] 0.88 | [56] 0.867 | [57] 0.65 | [61] 0.884 | [65] 0.883 | [66] 0.428 | [67] 0.893 | [68] 0.849 | [69] 0.812 | [70] 0.796 | [71] 0.853
inactive: [12] 0.913 | [15] 0.75 | [16] 0.685 | [17] 0.803 | [21] 0.84 | [22] 0.899 | [23] 0.784 | [24] 0.706 | [27] 0.655 | [28] 0.719 | [31] 0.673 | [33] 0.748 | [35] 0.756 | [36] 0.748 | [41] 0.785 | [44] 0.758 | [45] 0.689 | [50] 0.733 | [52] 0.708 | [55] 0.704 | [58] 0.768 | [59] 0.806 | [60] 0.64 | [62] 0.73 | [63] 0.723 | [64] 0.727

CC(=O)c1ccc(Sc2ccccc2)c([N+](=O)[O-])c1
inactive: [11] 0.792 | [15] 0.788 | [16] 0.799 | [17] 0.874 | [21] 0.88 | [23] 0.78 | [24] 0.784 | [27] 0.813 | [28] 0.859 | [29] 0.773 | [31] 0.756 | [33] 0.818 | [35] 0.823 | [36] 0.811 | [38] 0.788 | [39] 0.753 | [41] 0.814 | [43] 0.79 | [44] 0.756 | [45] 0.809 | [47] 0.772 | [50] 0.803 | [52] 0.798 | [55] 0.772 | [57] 0.772 | [58] 0.815 | [59] 0.835 | [60] 0.788 | [62] 0.785 | [63] 0.79 | [64] 0.773
active: [1] 0.877 | [2] 0.878 | [3] 0.864 | [4] 0.874 | [5] 0.876 | [6] 0.879 | [7] 0.885 | [8] 0.873 | [9] 0.876 | [10] 0.87 | [12] 0.898 | [13] 0.845 | [14] 0.857 | [18] 0.868 | [19] 0.87 | [20] 0.874 | [22] 0.865 | [25] 0.387 | [26] 0.75 | [30] 0.875 | [32] 0.778 | [34] 0.882 | [37] 0.753 | [40] 0.869 | [42] 0.698 | [46] 0.858 | [48] 0.859 | [49] 0.855 | [51] 0.869 | [53] 0.861 | [54] 0.876 | [56] 0.861 | [61] 0.881 | [65] 0.872 | [66] 0.782 | [67] 0.884 | [68] 0.866 | [69] 0.838 | [70] 0.853 | [71] 0.86

Source: PubChem BioAssay AID1159580 (chemical genetic matrix, 2015)
